# Reference: PubChem BioAssay (NCATS)
# Results filed as inconclusive are left out. Where a call stands in place of a potency, no number is given. Activity calls are given as the source filed them. Calls follow the shape of the dose curve; as a rule, active = well fitted curve in the direction sought with a large enough effect; inconclusive = small, poorly fitted or top-dose-only effect, or another doubt; inactive = no such curve, though single readings can be large; an effect the other way counts as inactive or inconclusive.
# Tested on: not listed separately
# Experiment: Cellular Toxicity (caspase-3) SK-N-SH (AID 661)
# Settings: SK-N-SH caspase-3 activation, qHTS, DMSO as zero, staurosporine as full; series mostly up to 91.7 µM
# Summary of the method: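 Human SK-N-SH neuroblastoma cells, 1500/well, were exposed to compounds for 16 hours at 37 °C. Caspase-Glo 3/7 luminescence was normalized to DMSO (basal) and 10 uM staurosporine (100%), and AC50 came from a Hill fit.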
row,Structure (SMILES),outcome
1,C=CCc1ccc(OC)c(OC)c1,inactive
2,C=C(C)C1CC=C(C)C(O)C1 (centres undefined),inactive
3,CC1=C2[C@H](/C=C(\C)C(=O)O)CC[C@@H](C)[C@H]2CC1,inactive
4,CCCCCCCCCCCC(=O)O,inactive

# Tested on: not listed separately
# Experiment: Cellular Toxicity (caspase-3) H-4-II-E (AID 663);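 also: cells exposed to compound for 16 hr before readout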
# Settings: H-4-II-E rat hepatoma; Potency: caspase-3 activation; series mostly up to 92.2 µM
# Summary of the method: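 Apoptosis induction is scored as increased luminescence from caspase 3/7 substrate cleavage in rat hepatoma H-4-II-E cells exposed to compound for 16 hr. Activity is scaled between DMSO and 100 uM tamoxifen.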
row,Structure (SMILES),Potency
1,C=CCc1ccc(OC)c(OC)c1,inactive
2,C=C(C)C1CC=C(C)C(O)C1 (centres undefined),inactive
3,CC1=C2[C@H](/C=C(\C)C(=O)O)CC[C@@H](C)[C@H]2CC1,inactive
4,CCCCCCCCCCCC(=O)O,inactive

# Tested on: not listed separately
# Experiment: Cellular Toxicity (caspase-3) Hek293 (AID 664);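 also: cells exposed to compound for 16 h at 37 °C before readout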
# Settings: HEK293 caspase-3 activation, DMSO = 0%, 100 µM tamoxifen = 100%; series mostly up to 92.2 µM
# Summary of the method: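 HEK293 cells in complete medium treated 16 h at 37 °C, then Caspase-Glo 3/7 luminescence read after 20 min at room temperature. Normalized to DMSO and 100 uM tamoxifen; AC50 from Hill fit of concentration-response.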
row,Structure (SMILES),outcome
1,C=CCc1ccc(OC)c(OC)c1,inactive
2,C=C(C)C1CC=C(C)C(O)C1 (centres undefined),inactive
3,CC1=C2[C@H](/C=C(\C)C(=O)O)CC[C@@H](C)[C@H]2CC1,inactive
4,CCCCCCCCCCCC(=O)O,inactive

# Tested on: not listed separately
# Experiment: Cellular Toxicity (caspase-3) N2a (AID 665);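 also: compound exposure lasted 16 h at 37 °C before readout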
# Settings: N2a cells, luminescence, normalized: DMSO 0%, 10 µM staurosporine 100%; series mostly up to 92.2 µM
# Summary of the method: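 Mouse N2a neuroblastoma cells, 1500 per well, treated 16 h at 37 °C in complete medium; caspase-3/7 activity by Caspase-Glo luminescence after 1 h. Normalized to DMSO and 10 uM staurosporine; AC50 from Hill fits.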
row,Structure (SMILES),outcome
1,C=CCc1ccc(OC)c(OC)c1,inactive
2,C=C(C)C1CC=C(C)C(O)C1 (centres undefined),inactive
3,CC1=C2[C@H](/C=C(\C)C(=O)O)CC[C@@H](C)[C@H]2CC1,inactive
4,CCCCCCCCCCCC(=O)O,inactive

# Tested on: not listed separately
# Experiment: Cellular Toxicity (caspase-3) NIH 3T3 (AID 666);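 also: caspase signal read after 16 h compound exposure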
# Settings: NIH 3T3 caspase-3 activation, apoptosis/toxicity, 0% DMSO, 100% is 100 µM tamoxifen; series mostly up to 92.2 µM
# Summary of the method: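 Mouse NIH 3T3 fibroblasts (1000/well) treated 16 h at 37 C; caspase-3/7 activity measured by Caspase-Glo 3/7 luminescence after 20 min. Normalized to DMSO and 100 uM tamoxifen; AC50 from Hill fits.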
row,Structure (SMILES),outcome
1,C=CCc1ccc(OC)c(OC)c1,inactive
2,C=C(C)C1CC=C(C)C(O)C1 (centres undefined),inactive
3,CC1=C2[C@H](/C=C(\C)C(=O)O)CC[C@@H](C)[C@H]2CC1,inactive
4,CCCCCCCCCCCC(=O)O,inactive

# Tested on: not listed separately
# Experiment: Cellular Toxicity (caspase-3) Renal Proximal Tubule (AID 667);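 also: cells exposed to compound for 16 hours at 37 °C before detection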
# Settings: renal proximal tubule cells, primary cells freshly taken from rat, solvent-only wells 0%, staurosporine 100%; series mostly up to 91.7 µM
# Summary of the method: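 In qHTS format, rat primary proximal tubule cells seeded at 1000 per well are exposed to compounds for 16 hours at 37 °C. An increase in Caspase-Glo 3/7 luminescence indicates caspase activation.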
row,Structure (SMILES),outcome
1,C=CCc1ccc(OC)c(OC)c1,inactive
2,C=C(C)C1CC=C(C)C(O)C1 (centres undefined),inactive
3,CC1=C2[C@H](/C=C(\C)C(=O)O)CC[C@@H](C)[C@H]2CC1,inactive
4,CCCCCCCCCCCC(=O)O,inactive

# Target: Cytochrome P450 3A4 (Homo sapiens) (UniProt P08684)
# Experiment: qHTS Assay for Inhibitors and Substrates of Cytochrome P450 3A4 (AID 884); also: nearly all actives have a fitted effect of over 50% in size; also: potency is read from the fitted curve at half-maximal effect
# Settings: recombinant CYP3A4, Luciferin-PPXE luminescence; series mostly up to 57.1 µM
# Summary of the method: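 20 nM human CYP3A4 with 25 uM Luciferin-PPXE (at KM) in 200 mM KPO4, preincubated 10 min with compound; NADPH regeneration started a 60 min RT reaction. Luciferin detected by luminescence, normalized to 57 uM ketoconazole as full inhibition.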
# Cytochrome P450 3A4 (Homo sapiens), sequence (P08684 whole entry, looked up): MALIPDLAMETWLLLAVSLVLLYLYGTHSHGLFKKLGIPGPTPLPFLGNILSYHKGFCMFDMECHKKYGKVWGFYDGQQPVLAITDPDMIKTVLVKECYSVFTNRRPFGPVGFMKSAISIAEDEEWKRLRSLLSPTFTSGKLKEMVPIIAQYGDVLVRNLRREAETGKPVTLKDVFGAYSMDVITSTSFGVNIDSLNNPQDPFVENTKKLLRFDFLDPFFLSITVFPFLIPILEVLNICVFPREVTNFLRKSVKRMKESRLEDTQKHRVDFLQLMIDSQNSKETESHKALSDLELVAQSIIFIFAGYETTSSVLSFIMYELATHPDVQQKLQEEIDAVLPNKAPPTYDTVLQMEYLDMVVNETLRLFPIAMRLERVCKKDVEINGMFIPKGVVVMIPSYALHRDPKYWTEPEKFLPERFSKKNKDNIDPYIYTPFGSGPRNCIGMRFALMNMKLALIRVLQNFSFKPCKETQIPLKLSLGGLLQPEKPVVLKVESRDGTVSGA
row,Structure (SMILES),Potency
1,C=CCc1ccc(OC)c(OC)c1,inactive
2,C=C(C)C1CC=C(C)C(O)C1 (centres undefined),inactive
3,COc1ccc2[nH]cc(CCNc3ncncc3-c3ccccc3C(F)(F)F)c2c1,251 nM (active)
4,CC1=C2[C@H](/C=C(\C)C(=O)O)CC[C@@H](C)[C@H]2CC1,inactive
5,CN(C)c1nc(-c2cccc(NS(C)(=O)=O)c2)nc2ccccc12,6310 nM (active)
6,COc1ccccc1CNc1ncncc1-c1ccccc1C(F)(F)F,79.4 nM (active)
7,CCCCCCCCCCCC(=O)O,inactive

# Target: Cytochrome P450 3A4 (Homo sapiens) (UniProt P08684)
# Experiment: qHTS Assay for Activators of Cytochrome P450 3A4 (AID 885); also: nearly all actives have a fitted effect of over 65% in size
# Settings: recombinant CYP3A4, Luciferin-PPXE luminescence, 60 min; series mostly up to 57.1 µM
# Summary of the method: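 Quantitative HTS format: compounds preincubated with 20nM human CYP3A4 and Luciferin-PPXE substrate at KM, reaction started by NADPH regeneration, stopped after 60 min, luciferase luminescence read 20 min later.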
row,Structure (SMILES),outcome
1,CN(C)Cc1ccccc1-c1ccc2ncnc(N(C)C)c2c1,inactive
2,COc1ccc2[nH]cc(CCNc3ncncc3-c3ccccc3C(F)(F)F)c2c1,inactive
3,CN(C)C(=O)c1ccc(-c2ccc3ncnc(Nc4ccc(F)cc4)c3c2)cc1,inactive
4,CN1CCN(c2nc(-c3ccoc3)nc3ccccc23)CC1,inactive
5,CN(C)c1nc(-c2cccc(NS(C)(=O)=O)c2)nc2ccccc12,inactive
6,O=c1cnc2cnc(N3CCOCC3)nc2n1Cc1cccs1,inactive
7,COc1ccccc1CNc1ncncc1-c1ccccc1C(F)(F)F,inactive
8,COc1ccccc1CNc1ncnc2ccc(-c3ccc(C(=O)N(C)C)cc3)cc12,inactive
